# Data from ChEMBL document CHEMBL5606460, “ASAP - DENV-2 NS2B-NS3 protease fluorescence single point” (2024).
# The whole screen tested about 2,000 compounds, of which about 110 (5.5%) showed an effect of 50% or more. The list comes from a sample in which strong results are over-represented; it also holds similar structures and randomly drawn compounds.
# Target: Genome polyprotein (dengue virus type 2) (UniProt P29990)
# [1] = Thailand/16681/1984, Concentration 25.0 uM, Number of replicates 1.0
compound,measurement,setting,value
CC(C)(CO)NC(=O)c1cc(Cl)cc(NS(=O)(=O)c2ccccc2)c1,inhibition,"Thailand/16681/1984, Concentration 49.5 uM, Number of replicates 2.0, Standard deviation 0.43077113751226487 %",-5.72%
same,inhibition,"Thailand/16681/1984, Concentration 99.01 uM, Number of replicates 2.0, Standard deviation 0.028975789763845603 %",-4.57%
same,inhibition,"Thailand/16681/1984, Concentration 198.0 uM, Number of replicates 2.0, Standard deviation 1.4999717780869397 %",-2.99%
O=Cc1ccc(N2CCC(C(=O)NCc3cc(C(F)(F)F)ccc3C(F)(F)F)CC2)cc1,inhibition,[1],1.04%
Cn1cnc2[nH]c(C(=O)N3CC[C@H](c4c[nH]c5ccccc45)C3)cc21,inhibition,"Thailand/16681/1984, Concentration 49.5 uM, Number of replicates 2.0, Standard deviation 2.003876801484884 %",-2.49%
same,inhibition,"Thailand/16681/1984, Concentration 99.01 uM, Number of replicates 2.0, Standard deviation 1.2772748269322285 %",-1.94%
same,inhibition,"Thailand/16681/1984, Concentration 198.0 uM, Number of replicates 2.0, Standard deviation 1.685869304282425 %",-0.105%
O=Cc1ccc(N2CCC(C(=O)Nc3cc(Cl)cc(Cl)c3O)CC2)cc1,inhibition,[1],98.2%
O=Cc1ccc(N2CCC(C(=O)Nc3cc(Cl)c(O)c(Cl)c3)CC2)cc1,inhibition,[1],100%
O=Cc1ccc(N2CCC(C(=O)Nc3cc(Cl)cc([N+](=O)[O-])c3O)CC2)cc1,inhibition,[1],90.5%
O=Cc1ccc(N2CCC(C(=O)Nc3ccc([N+](=O)[O-])cc3Cl)CC2)cc1,inhibition,[1],23.5%
O=Cc1ccc(N2CCC(C(=O)Nc3c(Cl)cc(Cl)cc3Br)CC2)cc1,inhibition,[1],13.4%
O=Cc1ccc(N2CCC(C(=O)Nc3cc(Cl)c(F)c(Cl)c3)CC2)cc1,inhibition,[1],13.1%
O=Cc1ccc(N2CCC(C(=O)Nc3ccc(Cl)c(Cl)c3)CC2)cc1,inhibition,[1],11.8%
O=Cc1ccc(N2CCC(C(=O)Nc3cc(Cl)ccc3Br)CC2)cc1,inhibition,[1],13.8%
O=Cc1ccc(N2CCC(C(=O)Nc3ccc(O)cc3[N+](=O)[O-])CC2)cc1,inhibition,[1],24.5%
c1cnc2c(C3CCN(Cc4cnn5ccccc45)CC3)c[nH]c2c1,inhibition,"Thailand/16681/1984, Concentration 49.5 uM, Number of replicates 2.0, Standard deviation 1.316281988110152 %",-4.72%
same,inhibition,"Thailand/16681/1984, Concentration 99.01 uM, Number of replicates 2.0, Standard deviation 2.2605015442223797 %",-3.44%
same,inhibition,"Thailand/16681/1984, Concentration 198.0 uM, Number of replicates 2.0, Standard deviation 0.9691516929362414 %",-2.08%
O=Cc1ccc(N2CCC(C(=O)N3CCN(C(=O)Cc4ccccc4)CC3)CC2)cc1,inhibition,[1],12.3%
CN(C)C1(CNC(=O)C2CCN(c3ccc(C=O)cc3)CC2)CCOCC1,inhibition,[1],12.1%
NCc1ncc(C(=O)Nc2ccccc2N2CCC(CO)CC2)c(C(F)(F)F)n1,inhibition,"Thailand/16681/1984, Concentration 49.5 uM, Number of replicates 2.0, Standard deviation 1.1543273279104322 %",2.58%
same,inhibition,"Thailand/16681/1984, Concentration 99.01 uM, Number of replicates 2.0, Standard deviation 0.2964400275887672 %",4.99%
same,inhibition,"Thailand/16681/1984, Concentration 198.0 uM, Number of replicates 2.0, Standard deviation 0.14686490832106133 %",6.91%
NCc1cccc(NC(=O)[C@H]2CN(C(=O)OCc3ccccc3)CC23CCOCC3)c1,inhibition,"Thailand/16681/1984, Concentration 49.5 uM, Number of replicates 2.0, Standard deviation 3.4820905640560142 %",-2.83%
same,inhibition,"Thailand/16681/1984, Concentration 99.01 uM, Number of replicates 2.0, Standard deviation 3.010767204046265 %",-1.08%
same,inhibition,"Thailand/16681/1984, Concentration 198.0 uM, Number of replicates 2.0, Standard deviation 2.6769829613344203 %",-0.776%
O=Cc1ccc(N2CCC(C(=O)Nc3ccc(OC(F)(F)F)cc3Cl)CC2)cc1,inhibition,[1],13.6%
COc1cc(COc2cncnc2)nc(N2CCNCC2)n1,inhibition,"Thailand/16681/1984, Concentration 49.5 uM, Number of replicates 2.0, Standard deviation 3.306986633712837 %",-2.35%
same,inhibition,"Thailand/16681/1984, Concentration 99.01 uM, Number of replicates 2.0, Standard deviation 2.7720530174645646 %",-0.505%
same,inhibition,"Thailand/16681/1984, Concentration 198.0 uM, Number of replicates 2.0, Standard deviation 2.4477408574870583 %",0.524%
O=C(NCc1cocn1)c1cc(Cl)ccc1NS(=O)(=O)c1ccc(Oc2ccccc2Cl)cc1,inhibition,"Thailand/16681/1984, Concentration 49.5 uM, Number of replicates 2.0, Standard deviation 0.2927162692291327 %",78.5%
same,inhibition,"Thailand/16681/1984, Concentration 99.01 uM, Number of replicates 2.0, Standard deviation 0.11144031356026086 %",70.2%
same,inhibition,"Thailand/16681/1984, Concentration 198.0 uM, Number of replicates 2.0, Standard deviation 0.4940824474713894 %",60.8%
O=C(NCc1c[nH]nn1)c1cc(Cl)ccc1NS(=O)(=O)c1ccc(Oc2ccccc2Cl)cc1,inhibition,"Thailand/16681/1984, Concentration 49.5 uM, Number of replicates 2.0, Standard deviation 0.023138282657692737 %",75.2%
same,inhibition,"Thailand/16681/1984, Concentration 99.01 uM, Number of replicates 2.0, Standard deviation 0.008898717007196123 %",63.2%
same,inhibition,"Thailand/16681/1984, Concentration 198.0 uM, Number of replicates 2.0, Standard deviation 0.06140627240643217 %",36.5%
Cc1ccc(CNC(=O)c2cc(Cl)ccc2NS(=O)(=O)c2ccc(Oc3ccccc3Cl)cc2)s1,inhibition,"Thailand/16681/1984, Concentration 49.5 uM, Number of replicates 2.0, Standard deviation 0.032039697063193553 %",83.2%
same,inhibition,"Thailand/16681/1984, Concentration 99.01 uM, Number of replicates 2.0, Standard deviation 0.20602188771616411 %",78.6%
same,inhibition,"Thailand/16681/1984, Concentration 198.0 uM, Number of replicates 2.0, Standard deviation 0.539307027447943 %",69.5%
COc1cccc(Cn2cc(C3CCNCC3)c(C)n2)n1,inhibition,"Thailand/16681/1984, Concentration 49.5 uM, Number of replicates 2.0, Standard deviation 0.5897033629115713 %",-3.33%
same,inhibition,"Thailand/16681/1984, Concentration 99.01 uM, Number of replicates 2.0, Standard deviation 0.7206939136220955 %",-3.64%
same,inhibition,"Thailand/16681/1984, Concentration 198.0 uM, Number of replicates 2.0, Standard deviation 2.0772079346215944 %",-3.79%
CCCCCC(=O)N[C@H](C(=O)N1CCC[C@@H](N)C1)c1ccc(OCc2ccccc2)cc1,inhibition,"Thailand/16681/1984, Concentration 49.5 uM, Number of replicates 2.0, Standard deviation 1.275572557867722 %",-0.123%
same,inhibition,"Thailand/16681/1984, Concentration 99.01 uM, Number of replicates 2.0, Standard deviation 1.3300520589416613 %",0.674%
same,inhibition,"Thailand/16681/1984, Concentration 198.0 uM, Number of replicates 2.0, Standard deviation 1.6287502093065211 %",2.04%
O=Cc1ccc(N2CCC(C(=O)NCCc3cccc4ccccc34)CC2)cc1,inhibition,[1],11.1%
Cc1cc(CO)c2cccc(Cc3ccccc3C(=O)NCc3c(C)noc3C)c2n1,inhibition,"Thailand/16681/1984, Concentration 49.95 uM, Number of replicates 2.0, Standard deviation 0.3226747127660098 %",-0.757%
same,inhibition,"Thailand/16681/1984, Concentration 99.9 uM, Number of replicates 2.0, Standard deviation 0.21847019123152348 %",0.39%
COc1ccc(F)c(-c2nn(C)cc2NC(=O)c2ccccc2C(F)(F)F)c1,inhibition,"Thailand/16681/1984, Concentration 49.5 uM, Number of replicates 2.0, Standard deviation 3.583319549695768 %",-2.64%
same,inhibition,"Thailand/16681/1984, Concentration 99.01 uM, Number of replicates 2.0, Standard deviation 4.648656873158677 %",-2.47%
same,inhibition,"Thailand/16681/1984, Concentration 198.0 uM, Number of replicates 2.0, Standard deviation 3.7890463989356435 %",-2.09%
COc1ccc(F)cc1-c1ccccc1C(=O)Nc1cnn(C)c1,inhibition,"Thailand/16681/1984, Concentration 49.5 uM, Number of replicates 2.0, Standard deviation 2.2581672831644526 %",-4.25%
same,inhibition,"Thailand/16681/1984, Concentration 99.01 uM, Number of replicates 2.0, Standard deviation 1.9365380229757554 %",-2.49%
same,inhibition,"Thailand/16681/1984, Concentration 198.0 uM, Number of replicates 2.0, Standard deviation 2.756548372009165 %",-2.95%
Cn1cc(NC(=O)c2ccccc2C(F)(F)F)c(-c2ccc(CO)cc2)n1,inhibition,"Thailand/16681/1984, Concentration 49.5 uM, Number of replicates 2.0, Standard deviation 2.3161186941047496 %",-4.04%
same,inhibition,"Thailand/16681/1984, Concentration 99.01 uM, Number of replicates 2.0, Standard deviation 3.5021876776391307 %",-2.8%
same,inhibition,"Thailand/16681/1984, Concentration 198.0 uM, Number of replicates 2.0, Standard deviation 4.667974048773386 %",-3.05%
NC(=O)c1cccc(NC(=O)[C@@H](NC(=O)c2ccc(Oc3ccc(C(F)(F)F)cc3)cc2)c2ccc(OCc3ccccc3)cc2)c1,inhibition,"Thailand/16681/1984, Concentration 49.5 uM, Number of replicates 2.0, Standard deviation 0.7362133947681709 %",6.2%
same,inhibition,"Thailand/16681/1984, Concentration 99.01 uM, Number of replicates 2.0, Standard deviation 0.5343411171689955 %",12.7%
same,inhibition,"Thailand/16681/1984, Concentration 198.0 uM, Number of replicates 2.0, Standard deviation 1.7800185360663037 %",24.8%
